Test system: EGFR
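Note: kd values determined as follow-up on hits from a single-replicate KINOMEscan panel screen.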

Compound	Kd [nM]
CS(=O)(=O)CCNCc1ccc(-c2ccc3ncnc(Nc4ccc(OCc5ccccc5)c(Cl)c4)c3c2)o1.Cl [GW574783]	0.82
Fc1cccc(COc2ccc(Nc3ncnc4sc(-c5ccc[nH]5)cc34)cc2Cl)c1 [GW707818]	2.6
OCCOCCn1ccc2ncnc(Nc3ccc(Oc4cccc(Cl)c4)c(Cl)c3)c21	8.5
Cl.c1ccc(Cn2ccc3cc(Nc4ncnc5ccccc45)ccc32)cc1 [GW275568]	5

Test system: EPHA3

Compound	Kd [nM]
O=c1cc(N2CCOCC2)nc2n(Cc3cccc(Cl)c3)ccn12 [GSK2296823]	> 10000
Cl.Cn1ccc(-c2cccc(Nc3ccnc4cc(-c5nccs5)ccc34)c2)n1 [GW525701]	> 10000
CCn1c(-c2ccncc2)nc2cnccc21 [SB-735216]	> 10000

Test system: EPHB6

Compound	Kd [nM]
CCc1nc(-c2cccc(C)c2)c(-c2ccnc(NC(=O)c3ccccc3)c2)s1	7600
Cl.Cn1ccc(-c2cccc(Nc3ccnc4cc(-c5nccs5)ccc34)c2)n1 [GW525701]	82
O=C(Nc1n[nH]c2nc(-c3ccco3)c(Br)cc12)c1ccc(CN2CCCC2)cc1.O=C(O)[C@H](O)[C@@H](O)C(=O)O [SB-742352]	160
CCc1nc(-c2cccc(N(C)S(=O)(=O)c3ccccc3)c2)c(-c2ccnc(Nc3ccc(N4CCN(C(C)=O)CC4)nc3)n2)s1 [GSK1645895]	24

Test system: ERBB2

Compound	Kd [nM]
CS(=O)(=O)CCNCc1ccc(-c2ccc3ncnc(Nc4ccc(OCc5ccccc5)c(Cl)c4)c3c2)o1.Cl [GW574783]	2.8
Fc1cccc(COc2ccc(Nc3ncnc4sc(-c5ccc[nH]5)cc34)cc2Cl)c1 [GW707818]	100
OCCOCCn1ccc2ncnc(Nc3ccc(Oc4cccc(Cl)c4)c(Cl)c3)c21	2.9
Cl.c1ccc(Cn2ccc3cc(Nc4ncnc5ccccc45)ccc32)cc1 [GW275568]	14

Test system: ERBB4

Compound	Kd [nM]
O=c1cc(N2CCOCC2)nc2n(Cc3cccc(Cl)c3)ccn12 [GSK2296823]	> 10000
CS(=O)(=O)CCNCc1ccc(-c2ccc3ncnc(Nc4ccc(OCc5ccccc5)c(Cl)c4)c3c2)o1.Cl [GW574783]	28
Fc1cccc(COc2ccc(Nc3ncnc4sc(-c5ccc[nH]5)cc34)cc2Cl)c1 [GW707818]	560
OCCOCCn1ccc2ncnc(Nc3ccc(Oc4cccc(Cl)c4)c(Cl)c3)c21	77
Cl.c1ccc(Cn2ccc3cc(Nc4ncnc5ccccc45)ccc32)cc1 [GW275568]	140
